# Data published in the supplement of paper PMC8728848.
# The entries come from a sample that favours the strongest signals as a whole.
# Experiments:
# Experiment in all cases: glycan array binding signal (z-score within array); higher = stronger binding
# Conditions in all cases: glycan notation: IUPAC condensed, linker removed
# [1] = test system: Gal(b1-3)[Fuc(a1-4)]GlcNAc(b1-2)Man(a1-3)[Gal(b1-3)[Fuc(a1-4)]GlcNAc(b1-2)Man(a1-6)]Man(b1-4)GlcNAc(b1-4)[Fuc(a1-6)]GlcNAc
# Summary of the method: (§1)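 Glycan array data came from 3228 arrays in the Consortium for Functional Glycomics database, and only arrays with an available protein sequence were kept. Glycan names were put into IUPAC-condensed notation, and columns mapping to the same glycan were averaged. The binding signal is a within-array Z-score, averaged across arrays of one protein sequence run at different concentrations or buffers and across linkers. A negative Z-score can be read as non-binding.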
# Gal(b1-3)GlcNAc(b1-2)Man = test system: Gal(b1-3)GlcNAc(b1-2)Man
# Summary of the method: as §1
# [2] = test system: Gal(b1-3)[Fuc(a1-4)]GlcNAc
# Summary of the method: as §1
# [3] = test system: Gal(b1-3)[Neu5Ac(a2-6)]GalNAc
# Summary of the method: as §1
# Gal(b1-4)Glc6S = test system: Gal(b1-4)Glc6S
# Summary of the method: as §1
# [4] = test system: Gal(b1-3)GlcNAc(b1-3)Gal(b1-4)Glc
# Summary of the method: as §1
# [5] = test system: Gal(b1-3)[Fuc(a1-4)]GlcNAc(b1-2)Man(a1-3)[Gal(b1-3)[Fuc(a1-4)]GlcNAc(b1-2)Man(a1-6)]Man(b1-4)GlcNAc(b1-4)GlcNAc
# Summary of the method: as §1
# [6] = test system: Gal(b1-4)GalNAc(b1-3)[Fuc(a1-2)]Gal(b1-4)GlcNAc
# Summary of the method: as §1
# [7] = test system: Gal(b1-3)[Fuc(a1-4)]GlcNAc(b1-3)Gal(b1-4)GlcNAc
# Summary of the method: as §1
# [8] = test system: Gal(b1-3)[Fuc(a1-4)]GlcNAc(b1-6)GalNAc
# Summary of the method: as §1
# Gal(b1-4)Gal = test system: Gal(b1-4)Gal
# Summary of the method: as §1
# [9] = test system: Gal(b1-3)[Fuc(a1-4)]GlcNAc(b1-3)Gal(b1-3)[Fuc(a1-4)]GlcNAc
# Summary of the method: as §1
# [10] = test system: Gal(b1-3)GlcNAc(b1-3)Gal(b1-4)GlcNAc(b1-2)[Gal(b1-3)GlcNAc(b1-3)Gal(b1-4)GlcNAc(b1-6)]Man(a1-6)[Gal(b1-3)GlcNAc(b1-3)Gal(b1-4)GlcNAc(b1-2)Man(a1-3)]Man(b1-4)GlcNAc(b1-4)[Fuc(a1-6)]GlcNAc
# Summary of the method: as §1
# [11] = test system: Gal(b1-3)GlcNAc(b1-3)Gal(b1-4)GlcNAc(b1-3)Gal(b1-4)GlcNAc(b1-2)[Gal(b1-3)GlcNAc(b1-3)Gal(b1-4)GlcNAc(b1-3)Gal(b1-4)GlcNAc(b1-6)]Man(a1-6)[Gal(b1-3)GlcNAc(b1-3)Gal(b1-4)GlcNAc(b1-3)Gal(b1-4)GlcNAc(b1-2)Man(a1-3)]Man(b1-4)GlcNAc(b1-4)[Fuc(a1-6)]GlcNAc
# Summary of the method: as §1
# [12] = test system: Gal(b1-3)GlcNAc(b1-6)Gal(b1-4)GlcNAc
# Summary of the method: as §1
# Gal(b1-3)GlcNAc6S = test system: Gal(b1-3)GlcNAc6S
# Summary of the method: as §1
# [13] = test system: Gal(b1-3)GlcNAc(b1-2)Man(a1-3)[GlcNAc(b1-4)][Gal(b1-3)GlcNAc(b1-2)Man(a1-6)]Man(b1-4)GlcNAc(b1-4)GlcNAc
# Summary of the method: as §1
# [14] = test system: Gal(b1-3)GlcNAc(b1-3)Gal(b1-4)GlcNAc(b1-6)[Gal(b1-3)GlcNAc(b1-3)]Gal(b1-4)Glc
# Summary of the method: as §1
# [15] = test system: Gal(b1-3)GlcNAc(b1-6)GalNAc
# Summary of the method: as §1
# [16] = test system: Gal(b1-3)[Fuc(a1-4)]GlcNAc(b1-3)Gal(b1-4)[Fuc(a1-3)]GlcNAc
# Summary of the method: as §1
substance,measurement,setting,value
Actinohivin (Actinomycete K97),glycan array binding signal (z-score),[1],2.06
Epa22,glycan array binding signal (z-score),Gal(b1-3)GlcNAc(b1-2)Man,-0.018
same,glycan array binding signal (z-score),[2],-0.223
same,glycan array binding signal (z-score),[3],3.02
same,glycan array binding signal (z-score),Gal(b1-4)Glc6S,-0.061
"BambL (Burhholderia ambifaria), Q0B4G1",glycan array binding signal (z-score),[4],-0.312
same,glycan array binding signal (z-score),[5],-0.317
same,glycan array binding signal (z-score),[1],-0.066
same,glycan array binding signal (z-score),[6],-0.283
"Wza (Escherichia coli), P0A930",glycan array binding signal (z-score),[4],-0.658
same,glycan array binding signal (z-score),[7],1.14
same,glycan array binding signal (z-score),[8],2.92
AgI/II Vhelical-GFP (Streptococcus mutans),glycan array binding signal (z-score),[8],1.08
same,glycan array binding signal (z-score),Gal(b1-4)Gal,2.56
same,glycan array binding signal (z-score),Gal(b1-4)Glc6S,-0.148
"SiiE (Salmonella typhimurium), A0A0H3NVH0",glycan array binding signal (z-score),[9],-0.613
AgI/IIC123-GFP (Streptococcus mutans),glycan array binding signal (z-score),[10],5.61
same,glycan array binding signal (z-score),[11],-0.036
same,glycan array binding signal (z-score),[12],0.823
same,glycan array binding signal (z-score),Gal(b1-3)GlcNAc6S,-0.244
LcI (Legionella pneumophila),glycan array binding signal (z-score),[13],0.389
same,glycan array binding signal (z-score),[14],-0.388
same,glycan array binding signal (z-score),[12],-0.157
same,glycan array binding signal (z-score),[15],3.69
"SpGH101 (Streptococcus pneumoniae), Q8DR60",glycan array binding signal (z-score),[5],1.28
same,glycan array binding signal (z-score),[1],0.539
same,glycan array binding signal (z-score),[16],-0.146
